Calls of active or inactive are those of the source. The calls were made as follows: active = hit-call score of the fitted dose curve at least 0.9, where 1 is the maximum; inactive = score below 0.9.

Read-out in this assay: CYP2C9 (gene 1559)
The experiment in a line: LTEA_HepaRG_CYP2C9: Life Technologies and Expression Analysis (LTEA) Assay for CYP2C9 using HepaRG (AID 2283484). To be noted: mRNA level, 48 h; actives raise or lower the signal. The procedure: LTEA_HepaRG is a cell based, multiplexed-readout assay that uses HepaRG, a human liver cell line, with measurements taken at 48 hours after chemical dosing on a 96-well plate.LTEA_HepaRG_CYP2C9 is one of 102 assay component(s) measured in the LTEA HepaRG cell culture assay. It is a marker of NR mediated metabolism.Data from the assay component LTEA_HepaRG_CYP2C9 was analyzed into 1 endpoint. This assay endpoint, LTEA_HepaRG_CYP2C9, was analyzed with bidirectional fitting relative to DMSO as the negative control and baseline of activity. Using a type of inducible reporter, measures of mRNA induction for gain or loss-of-signal activity can be used to understand regulation of transcription factor activity. To generalize the intended target to other relatable targets, this assay endpoint is annotated to the cyp intended target family, where the subfamily is xenobiotic metabolism.
A total of 1060 chemcials from the ToxCast library were tested in eight-point concentration-response experiments. Cell culture and cytotoxicity assays were conducted at Thermo Fisher Scientific's Custom Services facility (Madison, WI). A single lot of human HepaRG cells (Thermo Fisher Scientific, Frederick, MD) was used for the cell culture experiments. 96-well format collagen type I coated plates of human HepaRG cells were prepared using established methods. Briefly, cryopreserved HepaRG cells were thawed, plated at a density of approximately 100,000 cells/well in HepaRG Thaw, Plate, and General Purpose media (HPRG770, Thermo Fisher Scientific), and incubated for 48 hours. 0.5% DMSO was selected as vehicle control to balance the requisite need of DMSO in HepaRG cultures to maintain differentiation (for example, baseline metabolism, proportions of hepatocytes vs. cholangiocytes), while enabling further hepatic receptor pathway activation (for example, PXR and CAR) in response to chemical exposure. 48 hours after plating, the culture medium was replaced with HepaRG Serum-Free Incudtion Media. Cells were exposed to each test chemical in duplicate and maintained in CO2 incubators for another 48 hours. Chemical plates were thawed to room temperature and 200x concentrations of treatment groups were prepared. 8-point conentration-reponse curves were made with the highest exposure at 100 uM, followed by half-log dilutions, all in 0.5% DMSO. Each test plate contained variouse controls, induction positive controls (1mM phenobarbital), cytotoxicity positive controls ([…] aflatoxin B1), vehicle controls (0.5% DMSO), and total lysis controls (0.5% DMSO). Cell morphology images were taken using an Essen IncuCyte FLR automated microscope, with six 96-well plates imaged in about 24 minutes. Images were captured and exported and JPEG files. Spent culture media was transfered to black-well plates for the LDH assay, and remaining media was sorted at -80 C for later use. Cells were treated with RLT buffer and frozen until shipped for gene expression analysis. Total RNA was isolated from the cell suspension in 75 uL of Buffer RLT (Qiagen, Germantown, MD 20874) by Quintiles/Expression Analysis (Durham, NC) using a custom isolation procedure. Total RNA from each plate well was transferred to a preamplification plate. Fluidigm's 96.96 Dynamic ArrayTM (Fluidigm, Amsterdam, the Netherlands) technology was used for gene expression analyses by quantitative reverse transcription polymerase chain reaction (qRT-PCR, performed by Quintiles/Expression Analysis, Durham, NC)89. Standard TaqManTM Assays (Applied Biosystems/ThermoFisher Scientific, Foster City, CA) were used to assess the expression of 93 genes selected based on their selectivity and sensitivity to important hepatic receptors known to be modulated by environmental chemicals; importance in human hepatocyte functionality; and hepatotoxicity. […]
Take `Nc1ccccc1N`: the AC50 (usually the midpoint of the concentration-response curve, whichever way the signal moves) is 71 µM (active).

For `COC(=O)c1ccc(O)cc1`, the call was inactive. For `Oc1ccc2ccccc2c1N=Nc1ccccc1`, the AC50 was 9.92 µM (active). As to `COc1ccc(C)cc1N`, the call was inactive. The same measure, in the same setting: then `O=[N+]([O-])C(CO)(CO)CO`, with “inactive”; and `CCOc1ccc2c(c1)C(C)=CC(C)(C)N2`, with “inactive”; and `CCCc1cc(=O)[nH]c(=S)[nH]1`, with “inactive”. On the same count and under the same terms, as for `CC(C)c1ccc(C(=O)N=C(N)N)cc1S(C)(=O)=O`, the entry is “inactive”. On the same count and under the same terms, as for `O=C(OCCCCCOC(=O)c1ccccc1)c1ccccc1`, the entry is “inactive”; as for `Cc1cccc(Nc2cc(Cl)nc(SCC(=O)O)n2)c1C`, “inactive”; as for `C=CCOC(=O)c1ccccc1C(=O)OCC=C`, “inactive”. In the case of `COCCOCCOC`, the call was inactive. Consider `O=C(N[C@@H](Cc1ccccc1)[C@@H](O)C(=O)N1C[C@@H](O)[C@@H](O)C1)c1cc2cc(Cl)ccc2[nH]1`, for which the AC50 was 12.5 µM (active).

As for `O=c1[nH]cc(F)c(=O)[nH]1`, the outcome was inactive. The same measure, in the same setting: as for `NCC1(Cc2noc(=O)[nH]2)CCCCC1`, the entry is “inactive”. In the case of `C1CCC(SSC2CCCCC2)CC1`, the compound was classed as inactive. Turning to `Cc1oc(-c2ccccc2)nc1CCOc1cccc2c1ccn2CCC(=O)O`, the AC50 is 77.9 µM (active). As to `Cc1ccc(N(C)C)cc1`, the compound was classed as inactive. The same measure, in the same setting: as for `CC(=O)OCCOCCOCCOC(C)=O`, the entry is “inactive”; as for `NCCO`, “inactive”; as for `CCCCCCCCCCCC(=O)OC`, “inactive”. For `CCCCCCOCCO`, the compound was called inactive. Still for that read-out and setting: then `CCCCCCCCCCCCCCCC`, with “inactive”; and `NS(=O)(=O)c1cc2c(cc1Cl)NCNS2(=O)=O`, with “inactive”. Same read-out and setting: then `FC(F)(F)C(F)(F)C(F)(F)C(F)(F)C(F)(F)C(F)(F)CCI`, with “inactive”; and `c1cc(-c2ccncc2)ccn1`, with “inactive”; and `Cc1ccc(Cl)cc1`, with “inactive”. Regarding `CCCCCCCCCCCCCCCCCC(=O)O`, the result was inactive. For the compound `O=c1c(O)c(-c2ccc(O)c(O)c2)oc2cc(O)cc(O)c12`, the call was inactive.

For `CCCCCC(=O)O`, the compound was called inactive. Still for that read-out and setting: as for `CCNc1cccc(C)c1`, the entry is “inactive”; as for `COc1cc(S(=O)(=O)O)c(C)cc1N=Nc1c(O)ccc2cc(S(=O)(=O)O)ccc12`, “inactive”.

Turning to `Cc1cccc(C)c1O`, the call was inactive. In the case of `COc1ccc2c(c1)c(CC(=O)O)c(C)n2C(=O)c1ccc(Cl)cc1`, the compound was called inactive. On to `CC(=O)Oc1ccccc1C(=O)O`, for which the result was inactive. With `CCc1c(C(=O)NN2CCCCC2)nn(-c2ccc(Cl)cc2Cl)c1-c1ccc(Br)cc1`, the AC50 is 30.4 µM (active). On to `CCCCCCCCCCC`, for which the result was inactive. Regarding `CC1(C)NC(=O)NC1=O`, the call was inactive. `Cc1nc(C)nc(N2C[C@@H](C)N(c3ccnc([C@@H](C)O)n3)[C@@H](C)C2)n1`: the AC50 was 25 µM (active). On to `Cc1ccccc1Cl`, for which the compound was classed as inactive.

The values are drawn from PubChem BioAssay (EPA / NIEHS).
